# Reference: publication PMC7862700, “An all-to-all approach to the identification of sequence-specific readers for epigenetic DNA modifications on cytosine”
# Experiments:
# Experiment in all cases: DAPPL (digital affinity profiling via proximity ligation, sequencing); 10 mM Tris-HCl pH 7.5, 50 mM NaCl, 1 mM DTT, 4% glycerol, room temperature, 30 min; GST-TFs on glutathione beads, 16-mer random dsDNA library, 0.1% formaldehyde crosslink after washing; high values mean tight binding
# Conditions in all cases: protein: recombinant; tags: N-terminal GST; dsDNA, one strand shown
# GABPA = biological target: T1, GABPA (Homo sapiens, UniProt Q06546 1-454)
# T1 sequence: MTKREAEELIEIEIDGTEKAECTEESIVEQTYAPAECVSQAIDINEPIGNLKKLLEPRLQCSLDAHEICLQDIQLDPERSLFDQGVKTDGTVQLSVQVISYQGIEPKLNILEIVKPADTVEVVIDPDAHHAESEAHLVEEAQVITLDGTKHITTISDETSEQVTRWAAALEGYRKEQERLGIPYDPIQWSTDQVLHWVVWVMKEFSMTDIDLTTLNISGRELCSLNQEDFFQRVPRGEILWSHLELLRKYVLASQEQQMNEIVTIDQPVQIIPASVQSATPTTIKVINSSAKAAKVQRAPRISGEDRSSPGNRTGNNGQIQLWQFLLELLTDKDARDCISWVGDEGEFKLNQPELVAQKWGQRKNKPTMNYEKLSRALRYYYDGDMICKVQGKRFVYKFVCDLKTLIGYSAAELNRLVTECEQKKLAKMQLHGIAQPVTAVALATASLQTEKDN
# Summary of the method: (§1)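 GST fusions of human transcription factors were expressed in yeast and captured with glutathione beads. Once given DNA barcodes and pooled alongside a tag-only sample, they were incubated for 30 min at room temperature with 200 nmole of a random double-stranded 16-mer DNA library in Tris/NaCl/DTT/glycerol buffer, then washed, crosslinked (0.1% formaldehyde), proximity-ligated, PCR-amplified and sequenced on an Illumina NextSeq500. The binding signal of each hexamer is its read frequency for a factor divided by its frequency for the tag-only sample.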
# EHF = biological target: T2, EHF (Homo sapiens, UniProt Q9NZC4 1-300)
# T2 sequence: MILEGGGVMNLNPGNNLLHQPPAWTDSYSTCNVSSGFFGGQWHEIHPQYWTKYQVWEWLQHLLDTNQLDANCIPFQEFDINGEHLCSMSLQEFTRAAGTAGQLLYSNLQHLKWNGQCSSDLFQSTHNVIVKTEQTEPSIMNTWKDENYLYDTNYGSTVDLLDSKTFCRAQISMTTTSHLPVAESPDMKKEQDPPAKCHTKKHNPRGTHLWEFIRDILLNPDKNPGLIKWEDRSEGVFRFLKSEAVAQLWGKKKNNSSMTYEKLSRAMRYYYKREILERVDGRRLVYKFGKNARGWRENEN
# Summary of the method: as §1
# ETV5 = ETV5 (Homo sapiens, UniProt P41161 1-510)
# Summary of the method: as §1
# ELF3 = biological target: T3, ELF3 (Homo sapiens, UniProt P78545 1-371)
# T3 sequence: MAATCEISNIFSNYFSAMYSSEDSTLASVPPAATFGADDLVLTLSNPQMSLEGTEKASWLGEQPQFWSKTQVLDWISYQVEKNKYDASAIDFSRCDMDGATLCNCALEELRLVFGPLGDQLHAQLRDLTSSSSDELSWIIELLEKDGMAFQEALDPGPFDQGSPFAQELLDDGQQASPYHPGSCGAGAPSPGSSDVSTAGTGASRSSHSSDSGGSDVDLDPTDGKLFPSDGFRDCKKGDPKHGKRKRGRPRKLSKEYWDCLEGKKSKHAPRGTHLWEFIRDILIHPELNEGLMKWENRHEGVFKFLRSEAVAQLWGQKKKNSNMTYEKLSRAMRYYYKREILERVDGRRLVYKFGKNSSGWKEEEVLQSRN
# Summary of the method: as §1
# ETV5, sequence (P41161 whole entry): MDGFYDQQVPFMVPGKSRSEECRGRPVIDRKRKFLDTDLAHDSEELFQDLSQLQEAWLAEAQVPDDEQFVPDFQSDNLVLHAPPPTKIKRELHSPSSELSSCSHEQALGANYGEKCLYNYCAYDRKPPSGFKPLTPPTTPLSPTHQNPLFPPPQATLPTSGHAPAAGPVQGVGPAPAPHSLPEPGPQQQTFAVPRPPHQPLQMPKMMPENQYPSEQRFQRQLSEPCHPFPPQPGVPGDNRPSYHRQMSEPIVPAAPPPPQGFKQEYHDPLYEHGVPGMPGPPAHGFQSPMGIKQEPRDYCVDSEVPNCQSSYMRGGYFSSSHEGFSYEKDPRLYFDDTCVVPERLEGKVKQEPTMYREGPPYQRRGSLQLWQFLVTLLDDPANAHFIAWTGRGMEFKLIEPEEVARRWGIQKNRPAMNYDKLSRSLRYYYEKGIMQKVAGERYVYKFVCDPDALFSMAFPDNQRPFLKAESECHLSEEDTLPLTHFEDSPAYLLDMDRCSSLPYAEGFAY
sequence,measurement,setting,value
AGAGCT,binding signal,GABPA,"1.04 fold enrichment (6-mer frequency, TF over GST control)"
same,binding signal,EHF,"1.01 fold enrichment (6-mer frequency, TF over GST control)"
same,binding signal,ETV5,"1.03 fold enrichment (6-mer frequency, TF over GST control)"
same,binding signal,ELF3,"1.03 fold enrichment (6-mer frequency, TF over GST control)"
